Consider 21 compounds from PubChem BioAssay (NCATS).

For experiment [1], the target named is Cytochrome P450 2C9 (Homo sapiens) (UniProt P11712). Briefly: qHTS Assay for Inhibitors and Substrates of Cytochrome P450 2C9 (AID 883). For activity change, negative = inhibition: % is set by controls: 0 for no effect and ±100 for the full control effect. Note: nearly all actives have a fitted effect of over 60% in size. Note: potency is the fitted concentration of half-maximal effect. Summed up: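 A luminogenic readout tracked human CYP2C9 (10nM) converting deoxyluciferin (100uM, at KM) in 25mM KPO4 during 60 min at 37C with regenerated NADPH. Values normalized to 57uM sulphaphenazole as complete inhibition.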
Sequence of Cytochrome P450 2C9 (Homo sapiens) (P11712 whole entry, looked up): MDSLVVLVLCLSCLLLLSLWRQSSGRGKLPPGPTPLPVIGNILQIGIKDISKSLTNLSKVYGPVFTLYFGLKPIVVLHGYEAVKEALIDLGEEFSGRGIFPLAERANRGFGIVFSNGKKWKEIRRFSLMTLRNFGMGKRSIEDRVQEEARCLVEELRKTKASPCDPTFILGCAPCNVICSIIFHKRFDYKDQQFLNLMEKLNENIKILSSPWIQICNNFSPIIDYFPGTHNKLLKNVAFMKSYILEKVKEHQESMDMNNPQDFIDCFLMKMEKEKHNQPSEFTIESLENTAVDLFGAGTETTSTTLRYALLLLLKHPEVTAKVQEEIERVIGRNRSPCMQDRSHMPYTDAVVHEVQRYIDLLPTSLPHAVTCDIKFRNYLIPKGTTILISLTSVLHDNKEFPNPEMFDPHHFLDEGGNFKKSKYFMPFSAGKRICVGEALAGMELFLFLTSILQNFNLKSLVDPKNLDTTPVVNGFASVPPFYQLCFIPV
For orientation: In qHTS, concentration-response curves come from the screen itself.

Experiment [2] addresses Cytochrome P450 2D6 (Homo sapiens) (UniProt P10635). Briefly: qHTS Assay for Inhibitors and Substrates of Cytochrome P450 2D6 (AID 891).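 For activity change, negative = inhibition: luciferin methyl ether substrate demethylated by CYP2D6 with NADPH regeneration; % is set by controls: 0 for no effect and ±100 for the full control effect.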 Note: nearly all actives have a fitted effect of over 60% in size. Note: potency is the fitted concentration of half-maximal effect. In outline:
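Human CYP2D6 (5 nM) with 30 uM Luciferin-ME EGE (at Km) in 100 mM KPO4, compound preincubated 10 min, then NADPH regeneration system for 60 min at room temperature. Luciferin read by luminescence; normalized to 1.43 uM quinidine.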

A short description of experiment [3]: Cell Viability - BJ (AID 421; calls by dose curve;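 note: potency is the fitted concentration of half-maximal effect; cells exposed to compound for 40 hours at 37 °C before readout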). The settings on record: BJ fibroblast viability, qHTS. Summed up:
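Luminescent ATP signal (CellTiter-Glo, 20 min at room temperature) served as the read-out of viable BJ cells after 40 hours of compound treatment. Responses were scaled between DMSO and 100 uM tamoxifen, and AC50 values were obtained by Hill modeling.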

A short description of experiment [4]: qHTS Assay for Identification of Small Molecule Inducers of Hypoxia Response (AID 2120; active = well fitted curve in the direction sought with a large enough effect in the signal ratio, with a control signal flat, not every such curve was filed as active; the % refers to the signal ratio; note: 0% is about no effect). In outline: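 Induction of beta-lactamase reporter activity was measured in CellSensor HRE-bla ME-180 cells after 17 h compound treatment at 37 degrees C, using CCF4 substrate and the 460nm/530nm emission ratio to derive AC50 values.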
The target of experiment [5] is Luciferin 4-monooxygenase (Photinus pyralis) (UniProt P08659). Briefly: Biochemical firefly luciferase enzyme assay for NPC (AID 624030).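 Note: purified P. pyralis luciferase at 10 nM with luciferin and ATP substrate; 0% = DMSO and -100% = full luciferase inhibition by PTC124 control; nearly all actives have a fitted effect of over 70% in size.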 Summed up:
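Counter-screen for direct inhibition of the luciferase enzyme by approved-drug library compounds, run at 10 nM enzyme in 50 mM Tris acetate (final). Luminescence was read within 5 min of enzyme-buffer addition and normalized to PTC124 versus DMSO (0%).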

In experiment [6] the target is Glutathione peroxidase 1 (Homo sapiens) (UniProt P07203). The experiment is described as follows: Primary qHTS Assay for Inhibitors of Recombinant Selenoprotein Glutathione Peroxidase 1 (GPX1) (AID 1845191). For activity, negative = inhibition: % is set by controls: 0 for no effect and ±100 for the full control effect. Note: nearly all actives have a fitted effect of over 65% in size. The settings on record: outcome: dose series up to 48.8 µM unless noted. In outline:
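Recombinant GPX1 (10 nM final) was preincubated with compound for 30 min at room temperature, then reacted with 1 mM GSH, 0.5 mM CHP, 0.5 mM NADPH and 100 nM glutathione reductase; NADPH fluorescence (340/450 nm) was read at 0 and 15 min.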

Experiment [7] is described as follows: qHTS profiling for inhibitors of Plasmodium falciparum proliferation (AID 504749).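 Note: 0% = DMSO vehicle and full inhibition = artemisinin control; nearly all actives have a fitted effect of over 60% in size.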 As to conditions: P. falciparum in erythrocytes, SYBR Green DNA, 72 h, at 28.7 µM (top of the series). In outline: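 P. falciparum-infected erythrocytes (0.3% parasitemia, 2.5% hematocrit final) were exposed to compounds for 72 h at 37 C in 5% CO2, then lysed with SYBR Green buffer overnight at room temperature; parasite DNA fluorescence was normalized to artemisinin and DMSO controls.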

Experiment [8] can be described thus: HepG2 viability counterscreen (readout 2: ATP content) against the NCATS DSHEA and TCM libraries (AID 1794840).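 Note: HepG2 cells exposed to substances for about 24 h; 0% is about no effect.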 In outline: (§1)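 Readout 1: cellular protease activity, GF-AFC substrate (25 uM final, 30 min, fluorescence 380/510 nm). Readout 2: ATP content by CellTiter-Glo luminescence after 30 min at RT. Both follow ~24 h exposure of HepG2 cells (1,000/well) to substances.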

Experiment [9] is described as follows: HepG2 viability counterscreen (readout 1: protease activity) against the NCATS DSHEA and TCM libraries (AID 1794841).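 Note: cells exposed to compounds for about 24 h before the protease read; 0% is about no effect.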 In outline:
as §1
Background: The purpose of a counterscreen is to sort out artefacts and off-target activity.

Experiment [10] deals with Cytochrome P450 2D6 (Homo sapiens) (UniProt P10635). Briefly: qHTS for inhibitors of CYP2D6 against the NCATS DSHEA and TCM libraries (AID 1919972). Note: % is set by controls: 0 for no effect and ±100 for the full control effect. In outline: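 Steps: enzyme plus luciferin substrate dispensed; test substances pinned; 15 min RT; 1x NADPH regenerating solution added, 30–45 min RT protected from light; detection reagent, 30 min RT; luminescence measured. Minus-enzyme wells as background.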
Sequence of Cytochrome P450 2D6 (Homo sapiens) (P10635 whole entry, looked up): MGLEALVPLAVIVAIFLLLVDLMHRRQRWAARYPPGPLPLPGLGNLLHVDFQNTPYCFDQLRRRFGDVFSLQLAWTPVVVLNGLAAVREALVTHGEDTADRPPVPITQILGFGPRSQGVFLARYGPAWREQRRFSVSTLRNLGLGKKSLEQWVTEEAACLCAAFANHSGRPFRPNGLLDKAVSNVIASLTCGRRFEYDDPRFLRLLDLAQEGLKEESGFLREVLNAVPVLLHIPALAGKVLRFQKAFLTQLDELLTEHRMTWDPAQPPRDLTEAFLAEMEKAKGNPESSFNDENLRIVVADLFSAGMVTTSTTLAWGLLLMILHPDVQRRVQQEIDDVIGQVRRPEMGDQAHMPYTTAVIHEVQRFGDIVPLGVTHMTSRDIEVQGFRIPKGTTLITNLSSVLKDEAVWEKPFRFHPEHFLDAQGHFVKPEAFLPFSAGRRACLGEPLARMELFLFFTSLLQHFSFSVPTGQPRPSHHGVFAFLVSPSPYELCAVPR

Experiment [11] concerns the target Cytochrome P450 2C19 (Homo sapiens) (UniProt P33261). The experiment is described as follows: qHTS for inhibitors of CYP2C19 against the NCATS DSHEA and TCM libraries (AID 1919974).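 Note: luminescence from luciferin released by CYP2C19 oxidation of a pro-luciferin substrate.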 Note: potency is the fitted concentration of half-maximal effect. In outline:
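Light output from converted D-luciferin reports remaining CYP activity. Compounds preincubate with enzyme and substrate for 15 min; NADPH regeneration (1x final) runs the reaction for 30-45 min.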

Experiment [12] can be described thus: KB-3-1 P-gp reporter qHTS against the NCATS DSHEA and TCM libraries (AID 1919975). Note: 0% is about no effect. Summed up:
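Cell viability by CellTiter-Glo luminescence following ~72 h compound exposure (concentration-response). Uses parental, non-P-gp-overexpressing KB-3-1 line, 500 cells/well in DMEM/10% FBS, attached ~4 h before dosing.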

Experiment [13] has as its target Cytochrome P450 1A2 (Homo sapiens) (UniProt P05177). Briefly: qHTS for inhibitors of CYPIA2 against the NCATS DSHEA and TCM libraries (AID 1919976). Note: potency is the fitted concentration of half-maximal effect. Summed up:
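In this quantitative HTS, inhibition of recombinant human CYP1A2 was measured as loss of luciferin-derived luminescence. Turnover ran 30-45 min at RT after NADPH regeneration solution was added.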

Experiment [14] is described as follows: qHTS Counterscreen for compound interference against the NCATS DSHEA and TCM libraries (AID 1919978).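 Note: compounds preincubated with 1 µM D-luciferin or buffer before detection reagent; % of control where 0% means no effect.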 As to conditions: firefly luciferase detection reagent interference, luminescence. Summed up:
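With 1 uM D-luciferin or phosphate buffer only, compounds at final 19.5 nM–39.8 uM were incubated for 15 min at room temperature. Luciferase detection reagent was then added, and luminescence was measured after a further 30 min at room temperature.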

Experiment [15] in a line: Dual reporter qHTS for agonist of Pregnane X Receptor (hPXR) against the NCATS DSHEA and TCM libraries: Fluorescence readout (AID 1920058). Note: 0% is about no effect. In outline: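 Measures viability of the PXR reporter HepG2 line by protease-substrate fluorescence (405/540 nm), taken 1 h after CellTiter-Fluor addition. Substances are tested as concentration series over a ~24 h exposure, with rifampicin as agonist control.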

In experiment [16] the target is Nuclear receptor subfamily 1 group I member 2 (Homo sapiens) (UniProt O75469). Briefly: Dual reporter qHTS for agonist of Pregnane X Receptor (hPXR) against the NCATS DSHEA and TCM libraries: Luminescence readout (AID 1920059). Note: 0% is about no effect. In outline: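 hPXR-LucHepG2 cells in phenol red-free DMEM with 5% charcoal-stripped FBS, 2000 cells/well, attached 5 h, then exposed 24 h at 37C to compounds; rifampicin as positive agonist control (2.8 nM–92 uM). Luciferase luminescence read.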
Sequence of Nuclear receptor subfamily 1 group I member 2 (Homo sapiens) (O75469 whole entry, looked up): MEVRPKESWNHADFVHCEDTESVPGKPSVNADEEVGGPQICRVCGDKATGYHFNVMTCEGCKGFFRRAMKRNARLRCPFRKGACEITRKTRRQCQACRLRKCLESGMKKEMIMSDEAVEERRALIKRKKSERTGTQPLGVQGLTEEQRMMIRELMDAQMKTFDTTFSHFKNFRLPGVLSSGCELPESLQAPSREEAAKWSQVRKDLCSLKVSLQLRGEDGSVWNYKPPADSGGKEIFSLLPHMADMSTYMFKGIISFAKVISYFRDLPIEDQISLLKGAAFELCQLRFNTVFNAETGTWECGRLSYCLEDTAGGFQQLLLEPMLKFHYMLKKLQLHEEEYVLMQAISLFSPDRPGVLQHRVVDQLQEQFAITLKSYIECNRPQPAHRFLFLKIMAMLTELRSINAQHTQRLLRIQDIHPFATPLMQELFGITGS

For experiment [17] the target is unchanged. Briefly: Dual reporter qHTS for antagonist of Pregnane X Receptor (hPXR) against the NCATS DSHEA and TCM libraries: Luminescence Readout (AID 1920060).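 Note: HepG2 cells carrying hPXR luciferase reporter stimulated with rifampicin at 2 µM; 0% is about no effect.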 Summed up:
(§2)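 Antagonist mode: rifampicin 2 uM final co-added with compounds to hPXR-LucHepG2 cells for 24 h at 37C. Viability by CellTiter-Fluor, Ex/Em 405/540 nm, 1 h; reporter by ONE-Glo luminescence.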

Experiment [18] in a line: Dual reporter qHTS for antagonist of Pregnane X Receptor (hPXR) against the NCATS DSHEA and TCM libraries: Fluorescence Readout (AID 1920061). Note: 0% is about no effect. In outline:
as §2

The nature of experiment [19]: Viability counterscreen for antagonist of constitutive androstane receptor (CAR) against the NCATS DSHEA and TCM libraries (AID 1794837).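 Note: compound exposure lasted 24 h before viability reading; 0% is about no effect.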 In outline:
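Viability was measured by CellTiter-Fluor fluorescence (405/540 nm, 1 hr) in HepG2-CYP2B6-hCAR cells. Cells were co-treated 24 hr with 48 uM CITCO (final), antagonist mode, and test substances.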

Experiment [20] can be described thus: Viability counterscreen for agonist of constitutive androstane receptor (CAR) against the NCATS DSHEA and TCM libraries (AID 1794838).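 Note: HepG2 cells with CYP2B6 reporter and hCAR plus 0.75 µM PK11195 antagonist; 0% is about no effect.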 In outline: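 Cell viability, from CellTiter-Fluor fluorescence (405/540 nm), was scored after a 24 h, 37C exposure of HepG2 cells carrying CYP2B6 reporter and hCAR to test substances in presence of 0.75 uM PK11195.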

Values joined by “and” are separate entries in the source; they are usually repeats but may differ in a detail not shown here. Equal values may be shown once. Unmarked numbers belong to inactive results. Results filed as inconclusive are left out. Active and inactive are the calls of the source. Unless noted, calls come from the whole dose curve; as a rule, active = well fitted curve in the direction sought with a large enough effect; inconclusive = small, poorly fitted or top-dose-only effect, or another doubt; inactive = no such curve, though single readings can be large; an effect the other way counts as inactive or inconclusive.

Sequence of Cytochrome P450 2C19 (Homo sapiens) (P33261 whole entry, looked up): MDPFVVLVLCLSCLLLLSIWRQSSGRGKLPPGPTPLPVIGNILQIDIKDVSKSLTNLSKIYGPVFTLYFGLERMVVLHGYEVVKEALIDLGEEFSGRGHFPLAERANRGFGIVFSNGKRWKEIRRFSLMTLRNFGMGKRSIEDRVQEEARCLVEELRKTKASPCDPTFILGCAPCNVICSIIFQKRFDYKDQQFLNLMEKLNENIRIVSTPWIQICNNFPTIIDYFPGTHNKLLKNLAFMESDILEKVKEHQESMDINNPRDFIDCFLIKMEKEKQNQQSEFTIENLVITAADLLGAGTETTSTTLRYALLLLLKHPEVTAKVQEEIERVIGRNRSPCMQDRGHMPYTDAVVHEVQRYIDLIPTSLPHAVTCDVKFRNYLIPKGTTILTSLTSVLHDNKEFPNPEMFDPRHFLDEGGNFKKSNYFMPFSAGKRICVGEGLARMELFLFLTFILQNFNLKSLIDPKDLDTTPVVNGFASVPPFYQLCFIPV
Sequence of Luciferin 4-monooxygenase (Photinus pyralis) (P08659 whole entry, looked up): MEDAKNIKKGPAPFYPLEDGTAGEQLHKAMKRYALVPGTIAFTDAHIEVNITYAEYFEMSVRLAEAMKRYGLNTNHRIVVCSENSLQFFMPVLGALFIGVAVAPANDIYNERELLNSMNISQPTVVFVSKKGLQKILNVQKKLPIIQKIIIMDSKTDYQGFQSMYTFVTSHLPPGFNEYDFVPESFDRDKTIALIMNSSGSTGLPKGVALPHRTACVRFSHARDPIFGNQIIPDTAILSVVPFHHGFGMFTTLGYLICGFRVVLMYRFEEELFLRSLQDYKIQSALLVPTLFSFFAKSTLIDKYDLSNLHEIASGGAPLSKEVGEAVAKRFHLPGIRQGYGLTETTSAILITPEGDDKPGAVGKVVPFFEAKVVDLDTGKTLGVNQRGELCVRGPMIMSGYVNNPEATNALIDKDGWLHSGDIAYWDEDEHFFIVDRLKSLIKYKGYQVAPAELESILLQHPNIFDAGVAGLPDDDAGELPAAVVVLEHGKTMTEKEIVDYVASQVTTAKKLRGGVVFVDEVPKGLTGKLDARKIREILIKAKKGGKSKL
Sequence of Cytochrome P450 1A2 (Homo sapiens) (P05177 whole entry, looked up): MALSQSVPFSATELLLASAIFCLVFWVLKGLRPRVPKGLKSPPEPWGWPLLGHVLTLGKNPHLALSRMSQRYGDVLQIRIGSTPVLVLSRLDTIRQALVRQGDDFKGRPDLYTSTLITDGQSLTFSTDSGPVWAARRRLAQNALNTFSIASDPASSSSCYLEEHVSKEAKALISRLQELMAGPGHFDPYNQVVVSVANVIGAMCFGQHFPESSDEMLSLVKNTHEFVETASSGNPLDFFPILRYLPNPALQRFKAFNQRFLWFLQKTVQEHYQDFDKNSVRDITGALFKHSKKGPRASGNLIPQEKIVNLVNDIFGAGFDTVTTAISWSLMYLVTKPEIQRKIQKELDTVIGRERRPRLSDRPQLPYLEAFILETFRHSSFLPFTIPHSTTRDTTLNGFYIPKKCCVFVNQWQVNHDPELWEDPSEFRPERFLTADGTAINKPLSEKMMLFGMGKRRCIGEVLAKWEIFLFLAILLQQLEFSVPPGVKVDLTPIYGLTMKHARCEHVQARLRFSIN
Sequence of Glutathione peroxidase 1 (Homo sapiens) (P07203 whole entry, looked up): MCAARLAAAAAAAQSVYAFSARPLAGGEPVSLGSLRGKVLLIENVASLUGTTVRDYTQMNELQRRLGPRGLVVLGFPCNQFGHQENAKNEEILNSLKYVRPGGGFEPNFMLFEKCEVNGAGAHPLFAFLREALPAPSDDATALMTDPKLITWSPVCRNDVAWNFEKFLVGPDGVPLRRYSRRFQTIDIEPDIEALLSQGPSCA

With `COc1ccccc1-c1ccc2ncnc(NCc3ccccc3)c2c1`, the Potency in [1] is 0.501 µM (active).
`Cc1ccccc1-c1nc(N2CCOCC2)c2ccccc2n1`: in experiment [1], the activity change, negative = inhibition was 14.3% [at 2.29 µM].
Take `CN1CCN(c2ncc3nc(-c4cccc(C#N)c4)c(=O)n(C[C@H]4CCCO4)c3n2)CC1`: the Potency result in experiment [2] is “inactive”.
As to `COc1cccc(-c2ccc3ncnc(NCCc4c[nH]c5ccc(OC)cc45)c3c2)c1`, the Potency in experiment [1] was 0.398 µM (active); in experiment [2], 2.51 µM (active).
Regarding `CN(C)Cc1ccccc1-c1cc(NCc2cccs2)ncn1`, the Potency in [2] is 2 µM (active).
For the compound `COc1cccc(Cn2c(=O)c(-c3cc(F)cc(F)c3)nc3cnc(N4CCNCC4)nc32)c1`, the Potency in experiment [1] was 7.94 µM (active).
In the case of `COc1ccccc1CNc1ncnc2ccc(-c3ccoc3)cc12`, the Potency in [2] was 3.16 µM (active).
Consider `COc1ccccc1CNc1ncnc2ccc(-c3ccccc3OC)cc12`, for which the Potency in experiment [1] was 0.794 µM (active).
Take `CN1CCN(c2ncncc2-c2ccc(N(C)C)cc2)CC1`: the activity change, negative = inhibition in experiment [1] was 36.5% [at 2.29 µM].
`COc1ccccc1-c1nc(N(C)C)c2ccccc2n1`: the Potency in experiment [2] was 3.16 µM (active).
`COc1ccccc1-c1nccc(NCc2ccccc2)n1`: the Potency in [2] is 3.98 µM (active).
With `Cc1occc(=O)c1O`, in [3], the Potency was above 92 µM. In addition, in experiment [4], the result was inactive.
Turning to `C[N+](C)(C)CC(O)CC(=O)O` (configuration not stated), the compound was classed as inactive in experiment [5] and in [6]. For the same compound, the activity, negative = inhibition is 14.7% in [7] (parasite line A) and 11.5% in [7] (parasite line B).
For `CN1[C@@H]2CC[C@H]1CC(OC(=O)[C@@H](O)c1ccccc1)C2` (some centres not stated), in experiment [5], the compound was called inactive. Moreover, the activity, negative = inhibition was -3.65% and -0.465% in [7] (parasite line A); 7.89% and -12.1% in experiment [7] (parasite line B).
Take `NC(Cc1c[nH]c2ccccc12)C(=O)O` (configuration not stated): the compound was called inactive in experiment [8], in experiment [9], in experiment [12], in experiment [15], in experiment [16] and in experiment [17]. Moreover, the compound was called inactive in experiment [18]. In addition, the Potency result in [10] was “inactive”. For the same compound, the values for the Potency in [11] and in experiment [13] were 3.16 µM (active) and 3.55 µM (active), respectively. Besides, the max response in experiment [14] was 1.56%.
For the compound `CC1(C)SC2C(NC(=O)Cc3ccccc3)C(=O)N2C1C(=O)O` (configuration not stated), the outcome in experiment [6] was inactive.
Consider `C=C[C@](C)(O)CCC=C(C)C`, for which the call in experiment [19], in [20], in experiment [8], in [9], in [12] and in experiment [15] was inactive. Further, the outcome in [17] and in experiment [18] was inactive. In addition, the Potency result in [10] was “inactive”. The Potency in [11] and in experiment [13] was 3.55 µM (active) each time. The max response in [14] is -3.94%.
`COc1ccc2ccc(=O)oc2c1`: the compound was called inactive in experiment [19], in experiment [20], in experiment [8], in experiment [9], in experiment [12] and in experiment [15]. Further, the compound was classed as inactive in experiment [16], in experiment [17] and in [18]. The Potency entry in experiment [10] and in experiment [11] was “inactive” throughout. In experiment [13], the Potency is 14.1 µM (active). Moreover, the max response in experiment [14] is 3.31%.
Regarding `O=C(/C=C/c1ccc(O)c(O)c1)OC(Cc1ccc(O)c(O)c1)C(=O)O` (configuration not stated), the compound was classed as inactive in experiment [19], in experiment [20], in experiment [8], in experiment [9], in experiment [12] and in experiment [15]. Moreover, the compound was classed as inactive in [16] and in experiment [18]. Also, in [10], the Potency result is “inactive”. Moreover, the Potency in experiment [11] is 3.55 µM (active). Moreover, the max response in experiment [14] was -4.37%.
As for `CC1=CC(=O)CC(C)(C)C1(O)/C=C/C(C)=C\C(=O)O` (configuration not stated), in experiment [3], the Potency is above 92 µM. Also, the compound was classed as inactive in [4].
As for `COc1cc2c(cc1OC)C1Cc3ccc(OC)c(OC)c3CN1CC2` (configuration not stated), the result in experiment [6] was inactive.
